Hit rate of the full screen: of about 340,000 compounds, about 2,100 (0.62%) were called active.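 How the source made its calls: active means first-screen hits whose inhibition reached a set limit at any dose in the follow-up dose series; inconclusive means inhibition above the set first-screen limit but never retested; inactive means the rest.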 These entries were drawn from the full list. Entries with a potency or affinity are not part of this list.
The compounds below were run against Rac GTPase-activating protein 1 (Homo sapiens) (UniProt Q9H0H5) (assay: blockers of MgcRacGAP-driven Rac1 GTP hydrolysis – biochemical, ADP Hunter fluorescence, primary and confirmatory, confirmation (AID 624330;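 further: fluorescence reports GDP produced by GAP-driven GTP hydrolysis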)). Conditions: MgcRacGAP-stimulated Rac1 GTP hydrolysis, at 30 µM, hits give high values, GST-tagged Rac1 F28L mutant substrate.
Rac GTPase-activating protein 1 (Homo sapiens), sequence (Q9H0H5 whole entry, looked up): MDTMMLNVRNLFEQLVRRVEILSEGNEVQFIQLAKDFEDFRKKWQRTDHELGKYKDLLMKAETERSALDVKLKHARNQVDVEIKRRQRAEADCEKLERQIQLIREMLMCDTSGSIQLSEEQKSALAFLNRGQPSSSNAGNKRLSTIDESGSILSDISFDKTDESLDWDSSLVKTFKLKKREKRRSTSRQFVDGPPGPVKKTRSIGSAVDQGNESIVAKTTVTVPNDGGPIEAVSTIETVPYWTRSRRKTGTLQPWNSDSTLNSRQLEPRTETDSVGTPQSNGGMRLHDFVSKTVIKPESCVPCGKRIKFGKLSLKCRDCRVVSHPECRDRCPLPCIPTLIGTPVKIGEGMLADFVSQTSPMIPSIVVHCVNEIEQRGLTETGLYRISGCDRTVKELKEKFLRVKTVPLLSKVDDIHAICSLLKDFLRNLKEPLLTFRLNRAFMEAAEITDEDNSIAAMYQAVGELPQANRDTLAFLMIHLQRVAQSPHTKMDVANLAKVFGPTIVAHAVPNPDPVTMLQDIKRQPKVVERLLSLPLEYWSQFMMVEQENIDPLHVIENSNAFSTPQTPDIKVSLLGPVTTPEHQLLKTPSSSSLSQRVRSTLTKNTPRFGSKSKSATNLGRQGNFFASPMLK

inhibition, inactive:
CC(C)c1ccc(CNC(=O)C(=O)NCC2CCCO2)cc1 (stereo not drawn) 14.8%
Cc1cc(NS(=O)(=O)c2ccc(NC(=O)COc3ccccc3[N+](=O)[O-])cc2)no1 7.5%
CC1c2ccccc2SC(CCCN(C)C)c2ccccc21 (stereo not drawn) 5.84%
CN(C)CCC1Sc2ccccc2Oc2ccccc21 (stereo not drawn) 17.5%
Cc1onc(-c2c(F)cccc2Cl)c1C(=O)NCc1cccs1 5.78%
COc1ccc(S(=O)(=O)N(C)CC(=O)NCCC2=CCCCC2)cc1 4.26%
O=[N+]([O-])c1ccc2oc(/C=C/c3ccc(O)cc3)nc2c1 13.2%
O=c1[nH]c(/C=C\c2cccc(O)c2)nc(O)c1[N+](=O)[O-] 13.1%
NS(=O)(=O)c1ccc(NC(=S)NNC(=O)c2ccc(Br)o2)cc1 4.44%
COc1ccc(Cl)cc1NC(=O)CN(C)CC(=O)Nc1ccc(Br)cc1 3.57%
O=C(NN1C(=O)/C(=C\c2cccnc2)SC1=S)c1ccco1 13.7%
CCOc1ccc(NC(=O)CSc2nnc(C3CC3)n2C)cc1S(=O)(=O)N1CCCCC1 8.28%
COc1ccccc1N1CCN(C(=O)c2ccncc2)CC1 -0.56%
COc1ccc(OC)c(CN2CCN(C(=O)c3ccc(F)cc3)CC2)c1 25%
COc1ccc(Br)cc1CN1CCN(C(=O)c2ccc(OC)c(OC)c2)CC1 21%
COc1ccccc1C(=O)N1CCN(C(=O)c2ccncc2)CC1 1.76%
CCCCOc1ccc(/C=C/C(=O)N(CC)CC(=O)Nc2ccc3c(c2)OCCO3)cc1OC 11.7%
C/C(Cn1nc([N+](=O)[O-])cc1C)=N\NC(=O)COc1ccc(Cl)cc1Cl 6.26%
Cc1ccccc1NC(=O)c1c(C)nn(-c2ccccc2)c1Cl 8.16%
O=C(CSc1ncccn1)NCC1CCCO1 (stereo not drawn) 4.06%
COc1cc(OC)c(OC)cc1/C=N/Nc1nc2ccccc2[nH]1 12.8%
COc1cc(/C=N\Nc2nc3ccccc3[nH]2)cc(OC)c1OC 29%
COc1ccc(O)c(/C=N/Nc2nc3ccccc3[nH]2)c1 1.94%
COc1cc(/C=N/Nc2nc3ccccc3[nH]c2=O)ccc1O 15.8%
COc1ccc(NC(=O)c2c(C)nn(Cc3ccccc3)c2Cl)cc1S(=O)(=O)N1CCOCC1 2.08%
Cc1ccc(S(=O)(=O)N2CCC(C(=O)OC(C)C(=O)N3CCOCC3)CC2)cc1 (stereo not drawn) 4.25%
CCc1ccc(NC(=O)c2n[nH]c(=O)c3ccccc23)cc1 2.23%
COc1ccc(N2CCN(C(=O)CCN3C(=O)C4C5C=CC(C5)C4C3=O)CC2)cc1 (stereo not drawn) 10.9%
CCn1cc(CNC(=O)C2CCC(=O)N(CCc3cccc(F)c3)C2)cn1 (stereo not drawn) 4.69%
CCCNC(=O)COC(=O)C1CCN(S(=O)(=O)c2ccc3c(c2)OCCO3)CC1 2.29%
O=C(CCCC(=O)NCC1CCCO1)NCC1CCCO1 (stereo not drawn) 7.04%
O=C(CSCSCC(=O)NCC1CCCO1)NCC1CCCO1 (stereo not drawn) 9.35%
O=C(CN1CCN(c2ccc(F)cc2)CC1)NCC1CCCO1 (stereo not drawn) 12.3%
COc1ccccc1CC(=O)NCC1CCCO1 (stereo not drawn) 14.3%
Cc1cccc(C(C)C)c1NC(=O)Cc1ccc(S(=O)(=O)N2CCOCC2)s1 6.93%
COCCC(=O)N1CCCC(CCC(=O)NCc2ccc(F)c(F)c2)C1 (stereo not drawn) 4.17%
COc1ccc2nc3cc([N+](=O)[O-])ccc3c(NNc3ccc([N+](=O)[O-])cc3)c2c1 1.37%
COc1cc2c(cc1OC)-c1cc(NC3CC3)nc(=O)n1CC2 3.36%
Cc1ccc(NC(=O)c2csc(-c3ccccc3)c2C)cc1 9.66%
CCOC(=O)c1c(C)[nH]c(C(=O)CN2CCOCC2)c1C 2.51%
CCOC(=O)c1c(C)[nH]c(C(=O)N2CCN(CC)CC2)c1C 2.01%
COC(=O)c1cc(OC)c(OC)cc1NC(=O)c1cc(OC)cc(OC)c1 -0.7%
CCOc1ccccc1N1CCN(C(=O)CC(C)(C)C)CC1 -0.74%
CCOc1ccccc1N1CCN(Cc2ccco2)CC1 14.9%
CCC(=O)c1cn(CC(=O)Nc2cc(C)ccc2C)c2ccccc12 13.6%
O=C(CNC(=O)c1ccc(Br)o1)NNC(=O)c1ccccc1O 6.63%
COc1cc(CC(=O)Nc2ccc(N3CCOCC3)cc2)cc(OC)c1OC 4.24%
CCOc1cc(CNc2ccc3c(c2)OCCO3)cc(Br)c1OC 23.8%
CCOc1c(Cl)cc(CNc2ccc(N3CCCC3)cc2)cc1OC 36.9%
CCOc1cc(CNc2ccc(Br)cc2)cc(Br)c1OCC(=O)NC(C)(C)C -3.09%
CCOc1cc(CNc2ccccc2)cc(Br)c1OCC(=O)NC(C)(C)C 6.03%
CCOc1cc(C(=O)Nc2ccc(N3CCOCC3)cc2)cc(Br)c1OC 2.59%
COc1cc(CNc2ccc(N3CCCC3)cc2)cc(Cl)c1OC 1.89%
CCOc1cc(CNc2ccc3c(c2)OCCO3)cc(Br)c1OCC 30%
COCCNC(=O)/C(C#N)=C/c1ccc(O)cc1 15.1%
CC(C)CCc1noc(CN2CCC(C(=O)N3CCOCC3)CC2)n1 7.77%
Cc1cccc(C2NS(=O)(=O)N=C2N)c1 (stereo not drawn) 4.81%
NC(=O)c1c(NC(=O)C2c3ccccc3Oc3ccccc32)sc2c1CCCCC2 10.9%
Oc1c(C=C2N=c3ccccc3=N2)sc(=S)n1-c1ccc2ccccc2c1 9.34%
O=C(CN(c1ccccc1)S(=O)(=O)c1ccccc1)Nc1ccc(F)cc1 -5.62%
Cc1ccc(NC(=O)c2ccccc2F)cc1S(=O)(=O)N1CCCCCC1 -2.21%
CCn1c(CSc2nc3ccccc3s2)nnc1SCC(=O)c1ccc(O)cc1O 6.52%
CCn1c(CSc2nc3ccccc3s2)nnc1SCC(=O)c1ccc(Cl)cc1 -0.25%

— PubChem BioAssay AID624330 (Southern Research Specialized Biocontainment Screening …, 2012)
